Reference: the supplement of paper PMC10849652
Targets with a hit are over-represented here; the source holds about 7,900 in all. About 0.6% of all pairs of compound and target were hits.

Compound: COC(=O)[C@H](CCSC)NC(=O)C1=C(C=C(C=C1)NC[C@H](CS)N)C2=CC=CC=C2
Assay: log2 fold change, soluble protein after heating vs DMSO (PISA); higher = thermal stabilisation; K562 cells, 10 uM, 30 min; active = over 0.2 and 3.5 SD of the protein, either way, in both replicates (recomputed)
Summary of the method: (§1)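 K562 cells at 2×10^6 cells/mL were treated with 10 μM compound for 30 min. Aliquots were heated for 3 min across 48°C-58°C, pooled, and extracted in PBS with 0.5% NP-40 at 4°C; soluble protein was the supernatant after 21,000xg for 90 min. Soluble protein was quantified by TMTpro 16plex LC-MS/MS with channel sums equalised, and reported as log2 fold change in thermal stability against DMSO controls, with values from duplicates.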

UniProt Q9NVC3, sequence (Q9NVC3 whole entry, looked up): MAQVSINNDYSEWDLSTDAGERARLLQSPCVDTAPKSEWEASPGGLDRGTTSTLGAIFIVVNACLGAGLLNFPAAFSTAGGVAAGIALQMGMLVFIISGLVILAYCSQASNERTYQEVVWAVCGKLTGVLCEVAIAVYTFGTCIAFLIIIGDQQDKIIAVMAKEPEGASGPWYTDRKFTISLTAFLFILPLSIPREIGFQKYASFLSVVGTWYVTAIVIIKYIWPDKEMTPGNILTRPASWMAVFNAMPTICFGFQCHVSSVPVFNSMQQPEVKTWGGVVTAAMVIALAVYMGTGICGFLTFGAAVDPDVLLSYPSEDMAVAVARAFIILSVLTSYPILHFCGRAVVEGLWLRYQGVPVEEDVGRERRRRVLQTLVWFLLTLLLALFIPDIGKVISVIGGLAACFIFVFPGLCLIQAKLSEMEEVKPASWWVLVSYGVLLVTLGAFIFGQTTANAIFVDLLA
UniProt Q96BZ9, sequence (Q96BZ9 whole entry, looked up): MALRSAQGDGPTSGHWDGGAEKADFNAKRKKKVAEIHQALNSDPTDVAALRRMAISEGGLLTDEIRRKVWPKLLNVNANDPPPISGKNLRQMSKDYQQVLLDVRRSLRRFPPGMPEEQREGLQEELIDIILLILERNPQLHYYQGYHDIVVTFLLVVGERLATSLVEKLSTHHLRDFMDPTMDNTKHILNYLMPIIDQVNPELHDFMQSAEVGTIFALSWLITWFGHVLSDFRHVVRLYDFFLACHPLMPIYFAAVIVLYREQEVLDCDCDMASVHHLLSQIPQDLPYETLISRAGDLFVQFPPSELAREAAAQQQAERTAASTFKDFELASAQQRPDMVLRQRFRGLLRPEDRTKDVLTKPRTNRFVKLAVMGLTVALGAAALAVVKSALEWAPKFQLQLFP
UniProt Q9BYN0, sequence (Q9BYN0 whole entry, looked up): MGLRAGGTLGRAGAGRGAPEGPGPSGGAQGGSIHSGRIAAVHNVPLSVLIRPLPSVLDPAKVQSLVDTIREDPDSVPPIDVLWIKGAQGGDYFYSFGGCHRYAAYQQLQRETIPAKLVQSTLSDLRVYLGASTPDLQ
UniProt Q9UHD2, sequence (Q9UHD2 whole entry, looked up): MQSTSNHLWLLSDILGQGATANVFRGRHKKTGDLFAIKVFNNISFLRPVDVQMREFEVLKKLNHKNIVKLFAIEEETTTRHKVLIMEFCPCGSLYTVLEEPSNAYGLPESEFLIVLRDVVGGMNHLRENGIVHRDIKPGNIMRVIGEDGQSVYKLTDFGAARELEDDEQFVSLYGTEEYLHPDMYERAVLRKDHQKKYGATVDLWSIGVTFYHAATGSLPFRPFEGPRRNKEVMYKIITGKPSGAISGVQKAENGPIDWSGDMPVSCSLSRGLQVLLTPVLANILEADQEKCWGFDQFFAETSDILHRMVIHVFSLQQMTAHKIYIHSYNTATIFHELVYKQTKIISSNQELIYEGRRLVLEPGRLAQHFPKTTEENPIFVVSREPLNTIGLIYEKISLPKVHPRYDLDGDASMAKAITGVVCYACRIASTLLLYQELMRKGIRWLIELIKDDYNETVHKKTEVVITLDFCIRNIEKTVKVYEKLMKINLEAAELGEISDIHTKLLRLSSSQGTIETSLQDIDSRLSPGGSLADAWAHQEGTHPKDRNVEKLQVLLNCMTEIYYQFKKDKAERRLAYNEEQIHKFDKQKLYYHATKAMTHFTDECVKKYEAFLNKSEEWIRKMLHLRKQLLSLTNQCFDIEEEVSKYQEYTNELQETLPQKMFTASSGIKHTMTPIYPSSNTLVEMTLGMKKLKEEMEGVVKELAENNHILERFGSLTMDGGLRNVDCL
UniProt O60749, sequence (O60749 whole entry, looked up): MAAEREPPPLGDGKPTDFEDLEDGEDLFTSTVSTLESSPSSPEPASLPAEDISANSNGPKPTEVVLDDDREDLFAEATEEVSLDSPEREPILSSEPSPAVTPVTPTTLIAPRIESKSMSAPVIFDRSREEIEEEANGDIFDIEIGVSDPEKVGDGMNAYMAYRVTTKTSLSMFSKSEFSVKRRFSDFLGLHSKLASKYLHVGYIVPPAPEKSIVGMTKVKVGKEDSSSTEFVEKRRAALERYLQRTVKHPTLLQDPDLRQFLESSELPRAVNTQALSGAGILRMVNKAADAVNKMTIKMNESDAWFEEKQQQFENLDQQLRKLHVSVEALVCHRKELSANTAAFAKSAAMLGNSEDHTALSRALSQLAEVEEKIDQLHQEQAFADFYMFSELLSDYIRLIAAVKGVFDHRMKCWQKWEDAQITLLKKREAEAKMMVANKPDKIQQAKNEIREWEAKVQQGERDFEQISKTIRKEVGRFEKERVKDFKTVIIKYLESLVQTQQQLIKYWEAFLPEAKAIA
UniProt P51532, sequence (P51532 whole entry, looked up): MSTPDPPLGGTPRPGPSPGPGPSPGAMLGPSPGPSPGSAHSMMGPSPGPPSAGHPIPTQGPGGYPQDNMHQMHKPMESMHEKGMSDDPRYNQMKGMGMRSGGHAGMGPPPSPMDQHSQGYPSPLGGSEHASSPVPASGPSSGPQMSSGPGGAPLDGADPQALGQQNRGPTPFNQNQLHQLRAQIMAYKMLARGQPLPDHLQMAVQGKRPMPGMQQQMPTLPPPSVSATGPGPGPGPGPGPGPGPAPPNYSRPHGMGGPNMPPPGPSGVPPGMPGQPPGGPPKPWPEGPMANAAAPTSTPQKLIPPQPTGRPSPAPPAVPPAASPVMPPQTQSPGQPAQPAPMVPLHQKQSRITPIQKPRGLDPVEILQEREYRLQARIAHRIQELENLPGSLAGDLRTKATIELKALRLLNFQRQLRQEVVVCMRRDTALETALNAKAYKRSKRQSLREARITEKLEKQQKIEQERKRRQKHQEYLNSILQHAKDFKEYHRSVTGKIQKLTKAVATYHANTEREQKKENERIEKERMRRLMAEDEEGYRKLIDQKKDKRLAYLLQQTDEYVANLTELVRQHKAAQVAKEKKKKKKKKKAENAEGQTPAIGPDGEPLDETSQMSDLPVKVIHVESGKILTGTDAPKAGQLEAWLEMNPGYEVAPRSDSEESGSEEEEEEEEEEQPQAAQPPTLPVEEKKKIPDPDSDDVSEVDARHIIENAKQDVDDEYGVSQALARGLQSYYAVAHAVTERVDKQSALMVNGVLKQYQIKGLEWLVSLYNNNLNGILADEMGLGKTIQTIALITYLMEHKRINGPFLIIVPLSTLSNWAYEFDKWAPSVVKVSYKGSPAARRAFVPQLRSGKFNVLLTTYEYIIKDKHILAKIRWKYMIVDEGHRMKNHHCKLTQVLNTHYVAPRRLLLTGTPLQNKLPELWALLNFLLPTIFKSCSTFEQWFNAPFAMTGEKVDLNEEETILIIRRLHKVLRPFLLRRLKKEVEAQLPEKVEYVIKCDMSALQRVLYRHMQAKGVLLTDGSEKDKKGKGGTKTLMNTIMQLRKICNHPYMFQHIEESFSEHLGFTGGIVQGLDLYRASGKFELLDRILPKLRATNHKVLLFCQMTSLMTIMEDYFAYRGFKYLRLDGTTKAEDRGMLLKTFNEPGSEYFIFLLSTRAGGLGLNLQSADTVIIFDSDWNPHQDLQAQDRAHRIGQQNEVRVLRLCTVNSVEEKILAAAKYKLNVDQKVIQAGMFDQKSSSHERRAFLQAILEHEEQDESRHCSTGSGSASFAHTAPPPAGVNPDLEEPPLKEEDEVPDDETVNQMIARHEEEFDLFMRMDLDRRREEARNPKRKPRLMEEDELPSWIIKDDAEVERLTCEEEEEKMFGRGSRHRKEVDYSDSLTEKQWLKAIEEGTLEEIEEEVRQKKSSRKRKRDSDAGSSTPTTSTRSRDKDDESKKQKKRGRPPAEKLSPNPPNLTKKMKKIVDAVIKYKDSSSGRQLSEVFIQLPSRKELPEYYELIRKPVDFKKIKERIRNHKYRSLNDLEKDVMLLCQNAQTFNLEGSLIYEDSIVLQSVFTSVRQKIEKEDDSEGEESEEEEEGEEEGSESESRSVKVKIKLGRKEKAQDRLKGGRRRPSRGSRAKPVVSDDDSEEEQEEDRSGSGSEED
UniProt P35711, sequence (P35711 whole entry, looked up): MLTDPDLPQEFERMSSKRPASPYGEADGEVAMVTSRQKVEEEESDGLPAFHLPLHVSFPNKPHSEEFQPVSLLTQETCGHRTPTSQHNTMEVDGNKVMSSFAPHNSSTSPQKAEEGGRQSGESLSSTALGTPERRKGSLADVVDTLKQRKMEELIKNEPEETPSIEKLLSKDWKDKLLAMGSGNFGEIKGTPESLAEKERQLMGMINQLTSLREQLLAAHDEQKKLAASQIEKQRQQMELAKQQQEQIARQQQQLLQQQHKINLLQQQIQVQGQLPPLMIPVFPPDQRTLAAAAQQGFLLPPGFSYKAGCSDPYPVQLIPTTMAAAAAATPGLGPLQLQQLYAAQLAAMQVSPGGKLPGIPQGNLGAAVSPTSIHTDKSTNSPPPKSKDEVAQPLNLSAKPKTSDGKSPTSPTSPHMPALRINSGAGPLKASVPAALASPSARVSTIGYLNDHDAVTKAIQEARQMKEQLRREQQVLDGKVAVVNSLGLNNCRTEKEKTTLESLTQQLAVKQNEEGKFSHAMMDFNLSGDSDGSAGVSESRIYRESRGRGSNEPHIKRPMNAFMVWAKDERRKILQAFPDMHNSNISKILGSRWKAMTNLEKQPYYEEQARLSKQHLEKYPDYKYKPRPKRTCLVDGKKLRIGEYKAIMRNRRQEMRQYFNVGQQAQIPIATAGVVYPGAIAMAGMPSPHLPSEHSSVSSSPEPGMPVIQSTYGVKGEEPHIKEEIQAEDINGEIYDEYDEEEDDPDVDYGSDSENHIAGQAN
UniProt Q13242, sequence (Q13242 whole entry, looked up): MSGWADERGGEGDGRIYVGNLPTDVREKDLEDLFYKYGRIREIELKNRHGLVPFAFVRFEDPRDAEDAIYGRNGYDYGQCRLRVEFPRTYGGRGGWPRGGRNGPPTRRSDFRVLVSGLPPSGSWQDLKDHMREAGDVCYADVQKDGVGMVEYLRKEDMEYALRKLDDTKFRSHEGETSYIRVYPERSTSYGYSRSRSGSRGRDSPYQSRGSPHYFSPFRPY

**Q.** With TC2N (UniProt Q8N9U0) as the target, how does the log2 fold change read?
**A.** The log2 fold change was -0.096 (inactive).

**Q.** With SYK (UniProt P43405) as the target, how does the log2 fold change read?
**A.** Its log2 fold change is -0.012 (inactive).

**Q.** Which log2 fold change does the source give for SUPT5H isoform 2 (UniProt O00267) here?
**A.** The log2 fold change was -0.058 (inactive).

Compound: COC1=CC=C(C=C1)CN2C=CC3=C2C=C(C=C3)C(=O)NO
Assay: as above
Summary of the method: as §1

**Q.** How did the log2 fold change turn out when SNX2 isoform 2 (UniProt O60749) was run?
**A.** Its log2 fold change is 0.258 (inactive).

**Q.** Which log2 fold change does the source give for SSBP4 (UniProt Q9BWG4) here?
**A.** The log2 fold change was -0.065 (inactive).

**Q.** TBK1 (UniProt Q9UHD2) was tested. Which log2 fold change did it give?
**A.** The log2 fold change was -0.06 (inactive).

**Q.** Which log2 fold change does the source give for SLC8B1 (UniProt Q6J4K2) here?
**A.** The log2 fold change was 0.044 (inactive).

**Q.** Which log2 fold change does the source give for TBP (UniProt P20226) here?
**A.** Its log2 fold change is -0.014 (inactive).

**Q.** SP2 (UniProt Q02086) was tested. Which log2 fold change did it give?
**A.** Its log2 fold change is -0.319 (inactive).

**Q.** For TCOF1 isoform 6 (UniProt Q13428), which log2 fold change is on record?
**A.** The log2 fold change was -0.318 (inactive).

**Q.** Which log2 fold change does the source give for SPIRE1 (UniProt Q08AE8) here?
**A.** Its log2 fold change is -0.509 (active).

**Q.** How did the log2 fold change turn out when SPAG9 isoform 4 (UniProt O60271) was run?
**A.** The log2 fold change was -0.02 (inactive).

**Q.** For TEX30 (UniProt Q5JUR7), which log2 fold change is on record?
**A.** The log2 fold change was -0.063 (inactive).

**Q.** How did the log2 fold change turn out when SOX5 (UniProt P35711) was run?
**A.** The log2 fold change was -0.087 (inactive).

**Q.** With SMPD4 isoform 2 (UniProt Q9NXE4) as the target, how does the log2 fold change read?
**A.** Its log2 fold change is -0.011 (inactive).

**Q.** With STK17B (UniProt O94768) as the target, how does the log2 fold change read?
**A.** The log2 fold change was 0.01 (inactive).

**Q.** Which log2 fold change does the source give for SRC isoform 2 (UniProt P12931) here?
**A.** The log2 fold change was 0.197 (inactive).

**Q.** SMARCA4 (UniProt P51532) was tested. Which log2 fold change did it give?
**A.** The log2 fold change was -0.101 (inactive).

**Q.** TBC1D20 isoform 3 (UniProt Q96BZ9) was tested. Which log2 fold change did it give?
**A.** Its log2 fold change is 0.026 (inactive).

**Q.** Which log2 fold change does the source give for SLC35B4 (UniProt Q969S0) here?
**A.** The log2 fold change was -0.076 (inactive).

**Q.** Which log2 fold change does the source give for SREBF1 isoform 4 (UniProt P36956) here?
**A.** The log2 fold change was -0.089 (inactive).

**Q.** Which log2 fold change does the source give for TAOK2 (UniProt Q9UL54) here?
**A.** Its log2 fold change is 0.189 (inactive).

**Q.** Which log2 fold change does the source give for SLC38A7 (UniProt Q9NVC3) here?
**A.** Its log2 fold change is -0.042 (inactive).

**Q.** For SRXN1 (UniProt Q9BYN0), which log2 fold change is on record?
**A.** The log2 fold change was 0.406 (inactive).

**Q.** For SRSF9 (UniProt Q13242), which log2 fold change is on record?
**A.** Its log2 fold change is -0.088 (inactive).

**Q.** Which log2 fold change does the source give for THAP9 (UniProt Q9H5L6) here?
**A.** Its log2 fold change is 0.434 (inactive).

**Q.** With SNRK (UniProt Q9NRH2) as the target, how does the log2 fold change read?
**A.** The log2 fold change was 0.15 (inactive).

**Q.** With SPIN4 (UniProt Q56A73) as the target, how does the log2 fold change read?
**A.** Its log2 fold change is -1.43 (active).

**Q.** How did the log2 fold change turn out when SYK (UniProt P43405) was run?
**A.** The log2 fold change was 0.085 (inactive).

Compound: CON(C)C(=O)N1N=C(c2cc(F)ccc2F)S[C@@]1(CCCN)c1ccccc1 [filanesib]
Assay: as above
Summary of the method: as §1

**Q.** SNX2 isoform 2 (UniProt O60749) was tested. Which log2 fold change did it give?
**A.** Its log2 fold change is -0.234 (inactive).

**Q.** Which log2 fold change does the source give for SSBP4 (UniProt Q9BWG4) here?
**A.** Its log2 fold change is -0.601 (inactive).

**Q.** Which log2 fold change does the source give for TK1 (UniProt K7ERV3) here?
**A.** The log2 fold change was 0.005 (inactive).

**Q.** TBK1 (UniProt Q9UHD2) was tested. Which log2 fold change did it give?
**A.** The log2 fold change was 0.05 (inactive).

**Q.** How did the log2 fold change turn out when SP2 (UniProt Q02086) was run?
**A.** Its log2 fold change is 0.012 (inactive).

**Q.** With TCOF1 isoform 6 (UniProt Q13428) as the target, how does the log2 fold change read?
**A.** The log2 fold change was -0.087 (inactive).

**Q.** For TCOF1 isoform 3 (UniProt Q13428), which log2 fold change is on record?
**A.** Its log2 fold change is -0.152 (inactive).

**Q.** With SPAG9 isoform 4 (UniProt O60271) as the target, how does the log2 fold change read?
**A.** The log2 fold change was 0.078 (inactive).

**Q.** SOX5 (UniProt P35711) was tested. Which log2 fold change did it give?
**A.** Its log2 fold change is -0.08 (inactive).

**Q.** SRC isoform 2 (UniProt P12931) was tested. Which log2 fold change did it give?
**A.** Its log2 fold change is 0.229 (inactive).

**Q.** For SMARCA4 (UniProt P51532), which log2 fold change is on record?
**A.** Its log2 fold change is 0.124 (inactive).

**Q.** How did the log2 fold change turn out when TBC1D20 isoform 3 (UniProt Q96BZ9) was run?
**A.** Its log2 fold change is -0.023 (inactive).

**Q.** SLC35B4 (UniProt Q969S0) was tested. Which log2 fold change did it give?
**A.** Its log2 fold change is -0.119 (inactive).

**Q.** For TM7SF2 (UniProt O76062), which log2 fold change is on record?
**A.** The log2 fold change was -0.142 (inactive).

**Q.** Which log2 fold change does the source give for SLC38A7 (UniProt Q9NVC3) here?
**A.** Its log2 fold change is -0.098 (inactive).

**Q.** SRXN1 (UniProt Q9BYN0) was tested. Which log2 fold change did it give?
**A.** The log2 fold change was 0.076 (inactive).

**Q.** How did the log2 fold change turn out when SRSF9 (UniProt Q13242) was run?
**A.** The log2 fold change was 0.378 (inactive).

**Q.** With SNRK (UniProt Q9NRH2) as the target, how does the log2 fold change read?
**A.** The log2 fold change was 0.158 (inactive).

Compound: CO[C@H]1C[C@@H]2CC[C@@H](C)[C@@](O)(O2)C(=O)C(=O)N2CCCC[C@H]2C(=O)O[C@H]([C@H](C)C[C@@H]2CC[C@H](n3cnnn3)[C@H](OC)C2)CC(=O)[C@H](C)/C=C(\C)[C@@H](O)[C@@H](OC)C(=O)[C@H](C)C[C@H](C)/C=C/C=C/C=C/1C [zotarolimus]
Assay: as above
Summary of the method: as §1

**Q.** How did the log2 fold change turn out when SNX2 isoform 2 (UniProt O60749) was run?
**A.** The log2 fold change was 0.022 (inactive).

**Q.** With TK1 (UniProt K7ERV3) as the target, how does the log2 fold change read?
**A.** Its log2 fold change is -0.034 (inactive).

**Q.** For TBK1 (UniProt Q9UHD2), which log2 fold change is on record?
**A.** The log2 fold change was -0.037 (inactive).

**Q.** SLC8B1 (UniProt Q6J4K2) was tested. Which log2 fold change did it give?
**A.** The log2 fold change was -0.097 (inactive).

**Q.** TBP (UniProt P20226) was tested. Which log2 fold change did it give?
**A.** Its log2 fold change is -0.1 (inactive).

**Q.** With SLC46A1 (UniProt Q96NT5) as the target, how does the log2 fold change read?
**A.** Its log2 fold change is -0.095 (inactive).

**Q.** Which log2 fold change does the source give for TCOF1 isoform 6 (UniProt Q13428) here?
**A.** Its log2 fold change is -0.062 (inactive).

**Q.** How did the log2 fold change turn out when SPIRE1 (UniProt Q08AE8) was run?
**A.** Its log2 fold change is -0.051 (inactive).

**Q.** SLC9A6 isoform 3 (UniProt Q92581) was tested. Which log2 fold change did it give?
**A.** Its log2 fold change is -0.051 (inactive).

**Q.** For SPAG9 isoform 4 (UniProt O60271), which log2 fold change is on record?
**A.** Its log2 fold change is -0.076 (inactive).

**Q.** Which log2 fold change does the source give for TEX30 (UniProt Q5JUR7) here?
**A.** The log2 fold change was 0.031 (inactive).

**Q.** For SOX5 (UniProt P35711), which log2 fold change is on record?
**A.** The log2 fold change was -0.058 (inactive).

**Q.** SMPD4 isoform 2 (UniProt Q9NXE4) was tested. Which log2 fold change did it give?
**A.** The log2 fold change was 0.043 (inactive).

**Q.** With SRC isoform 2 (UniProt P12931) as the target, how does the log2 fold change read?
**A.** Its log2 fold change is -0.123 (inactive).

**Q.** For SMARCA4 (UniProt P51532), which log2 fold change is on record?
**A.** Its log2 fold change is 0.09 (inactive).

**Q.** For TBC1D20 isoform 3 (UniProt Q96BZ9), which log2 fold change is on record?
**A.** The log2 fold change was 0.136 (inactive).

**Q.** For TM7SF2 (UniProt O76062), which log2 fold change is on record?
**A.** Its log2 fold change is -0.018 (inactive).

**Q.** Which log2 fold change does the source give for SLC38A7 (UniProt Q9NVC3) here?
**A.** The log2 fold change was 0.095 (inactive).

**Q.** With SRXN1 (UniProt Q9BYN0) as the target, how does the log2 fold change read?
**A.** Its log2 fold change is 0.022 (inactive).

**Q.** With SRSF9 (UniProt Q13242) as the target, how does the log2 fold change read?
**A.** Its log2 fold change is -0.026 (inactive).

**Q.** Which log2 fold change does the source give for THAP9 (UniProt Q9H5L6) here?
**A.** The log2 fold change was -0.139 (inactive).

**Q.** With TDP1 (UniProt Q9NUW8) as the target, how does the log2 fold change read?
**A.** Its log2 fold change is -0.015 (inactive).

**Q.** How did the log2 fold change turn out when SYK (UniProt P43405) was run?
**A.** Its log2 fold change is 0.066 (inactive).

**Q.** Which log2 fold change does the source give for SLC39A1 (UniProt Q9NY26) here?
**A.** The log2 fold change was -0.15 (inactive).
